Experimental findings from article PMC11006913 are described below.

Holding throughout (test): PBM; 200 nM protein, PBS
Holding throughout (details): dsDNA, one strand shown

In one experiment the target is ALX3 (Homo sapiens, UniProt O95076 139-225, N203S).
In experiment [1] the target is PROP1 (Homo sapiens, UniProt O75360 56-141).
Experiment [2] addresses PROP1 (Homo sapiens, UniProt O75360 56-141, R99H).
Experiment [3] has as its target PROP1 (Homo sapiens, UniProt O75360 56-141, F88S).

PROP1 (Homo sapiens, UniProt O75360 56-141), sequence (O75360 56-141): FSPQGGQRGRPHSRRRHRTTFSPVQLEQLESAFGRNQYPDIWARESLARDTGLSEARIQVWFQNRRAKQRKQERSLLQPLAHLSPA
PROP1 (Homo sapiens, UniProt O75360 56-141, F88S), sequence (O75360 56-141 F88S): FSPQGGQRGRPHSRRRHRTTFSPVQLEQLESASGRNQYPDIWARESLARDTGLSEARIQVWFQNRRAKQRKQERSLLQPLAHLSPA
PROP1 (Homo sapiens, UniProt O75360 56-141, R99H), sequence (O75360 56-141 R99H): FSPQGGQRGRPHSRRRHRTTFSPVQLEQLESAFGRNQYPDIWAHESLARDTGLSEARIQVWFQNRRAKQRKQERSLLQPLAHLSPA
ALX3, sequence (O95076 139-225 N203S): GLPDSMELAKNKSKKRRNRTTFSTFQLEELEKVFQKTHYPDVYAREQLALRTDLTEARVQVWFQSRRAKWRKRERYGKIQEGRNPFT

With GGTTGTTA, the binding signal with ALX3 was 8.28 upbm affinity estimate (log intensity, higher = more binding, comparable within an allelic series).

For AATATGAA, the binding signal with PROP1 [1] is 8.47 upbm affinity estimate (log intensity, higher = more binding, comparable within an allelic series); in the experiment with PROP1 [2], 8.01 upbm affinity estimate (log intensity, higher = more binding, comparable within an allelic series); in the experiment with PROP1 [3], 7.42 upbm affinity estimate (log intensity, higher = more binding, comparable within an allelic series).

On to GTCTCGAA, for which the binding signal was 6.78 upbm affinity estimate (log intensity, higher = more binding, comparable within an allelic series) in the experiment with PROP1 [1]; 6.8 upbm affinity estimate (log intensity, higher = more binding, comparable within an allelic series) with PROP1 [2]; 7.1 upbm affinity estimate (log intensity, higher = more binding, comparable within an allelic series) in the experiment with PROP1 [3].

In the case of GGTGCACC, the binding signal with PROP1 [1] was 6.54 upbm affinity estimate (log intensity, higher = more binding, comparable within an allelic series); in the experiment with PROP1 [2], 6.58 upbm affinity estimate (log intensity, higher = more binding, comparable within an allelic series); with PROP1 [3] it was 6.7 upbm affinity estimate (log intensity, higher = more binding, comparable within an allelic series).

Take GTGCGCCA: the binding signal is 6.79 upbm affinity estimate (log intensity, higher = more binding, comparable within an allelic series) with PROP1 [1]; 6.83 upbm affinity estimate (log intensity, higher = more binding, comparable within an allelic series) in the experiment with PROP1 [2]; 6.75 upbm affinity estimate (log intensity, higher = more binding, comparable within an allelic series) in the experiment with PROP1 [3].

GCATCTCC: the binding signal with PROP1 [1] is 6.85 upbm affinity estimate (log intensity, higher = more binding, comparable within an allelic series); with PROP1 [2], 6.93 upbm affinity estimate (log intensity, higher = more binding, comparable within an allelic series); in the experiment with PROP1 [3], 6.57 upbm affinity estimate (log intensity, higher = more binding, comparable within an allelic series).

Turning to AGTCTGCG, the binding signal with PROP1 [1] is 6.67 upbm affinity estimate (log intensity, higher = more binding, comparable within an allelic series); with PROP1 [2] it was 6.73 upbm affinity estimate (log intensity, higher = more binding, comparable within an allelic series); in the experiment with PROP1 [3] it was 6.68 upbm affinity estimate (log intensity, higher = more binding, comparable within an allelic series).

Turning to GCTAGACC, the binding signal is 6.61 upbm affinity estimate (log intensity, higher = more binding, comparable within an allelic series) in the experiment with PROP1 [1]; 6.75 upbm affinity estimate (log intensity, higher = more binding, comparable within an allelic series) with PROP1 [2]; 6.62 upbm affinity estimate (log intensity, higher = more binding, comparable within an allelic series) with PROP1 [3].

Turning to CCGACCGG, the binding signal is 6.54 upbm affinity estimate (log intensity, higher = more binding, comparable within an allelic series) with PROP1 [1]; 6.6 upbm affinity estimate (log intensity, higher = more binding, comparable within an allelic series) in the experiment with PROP1 [2]; 6.35 upbm affinity estimate (log intensity, higher = more binding, comparable within an allelic series) with PROP1 [3].

As to AGAGCCGG, the binding signal in the experiment with PROP1 [1] was 6.81 upbm affinity estimate (log intensity, higher = more binding, comparable within an allelic series); in the experiment with PROP1 [2], 6.67 upbm affinity estimate (log intensity, higher = more binding, comparable within an allelic series); with PROP1 [3], 6.47 upbm affinity estimate (log intensity, higher = more binding, comparable within an allelic series).

Take CCGGGCTA: the binding signal in the experiment with PROP1 [1] was 6.87 upbm affinity estimate (log intensity, higher = more binding, comparable within an allelic series); in the experiment with PROP1 [2], 6.89 upbm affinity estimate (log intensity, higher = more binding, comparable within an allelic series); with PROP1 [3], 6.52 upbm affinity estimate (log intensity, higher = more binding, comparable within an allelic series).

Consider CGCGAACC, for which the binding signal with PROP1 [1] is 6.6 upbm affinity estimate (log intensity, higher = more binding, comparable within an allelic series); with PROP1 [2], 6.67 upbm affinity estimate (log intensity, higher = more binding, comparable within an allelic series); in the experiment with PROP1 [3], 6.71 upbm affinity estimate (log intensity, higher = more binding, comparable within an allelic series).

Turning to GCCATGGC, the binding signal with PROP1 [1] is 6.94 upbm affinity estimate (log intensity, higher = more binding, comparable within an allelic series); in the experiment with PROP1 [2], 6.8 upbm affinity estimate (log intensity, higher = more binding, comparable within an allelic series); with PROP1 [3] it was 6.74 upbm affinity estimate (log intensity, higher = more binding, comparable within an allelic series).

With AGGGCCGC, the binding signal in the experiment with PROP1 [1] was 6.72 upbm affinity estimate (log intensity, higher = more binding, comparable within an allelic series); in the experiment with PROP1 [2] it was 6.82 upbm affinity estimate (log intensity, higher = more binding, comparable within an allelic series); with PROP1 [3], 6.5 upbm affinity estimate (log intensity, higher = more binding, comparable within an allelic series).

For the sequence AGACCGTC, the binding signal in the experiment with PROP1 [1] is 6.82 upbm affinity estimate (log intensity, higher = more binding, comparable within an allelic series); in the experiment with PROP1 [2] it was 6.83 upbm affinity estimate (log intensity, higher = more binding, comparable within an allelic series); with PROP1 [3], 6.81 upbm affinity estimate (log intensity, higher = more binding, comparable within an allelic series).

In the case of AGGCTCCG, the binding signal in the experiment with PROP1 [1] was 6.78 upbm affinity estimate (log intensity, higher = more binding, comparable within an allelic series); with PROP1 [2], 6.73 upbm affinity estimate (log intensity, higher = more binding, comparable within an allelic series); in the experiment with PROP1 [3], 6.8 upbm affinity estimate (log intensity, higher = more binding, comparable within an allelic series).

As to GCGGCCGA, the binding signal in the experiment with PROP1 [1] is 6.81 upbm affinity estimate (log intensity, higher = more binding, comparable within an allelic series); with PROP1 [2], 6.82 upbm affinity estimate (log intensity, higher = more binding, comparable within an allelic series); in the experiment with PROP1 [3] it was 6.76 upbm affinity estimate (log intensity, higher = more binding, comparable within an allelic series).

Turning to AATTCAAC, the binding signal in the experiment with PROP1 [1] is 8.25 upbm affinity estimate (log intensity, higher = more binding, comparable within an allelic series); in the experiment with PROP1 [2] it was 7.78 upbm affinity estimate (log intensity, higher = more binding, comparable within an allelic series); with PROP1 [3], 7.25 upbm affinity estimate (log intensity, higher = more binding, comparable within an allelic series).

Turning to AAAAATTT, the binding signal is 8.27 upbm affinity estimate (log intensity, higher = more binding, comparable within an allelic series) in the experiment with PROP1 [1]; 7.95 upbm affinity estimate (log intensity, higher = more binding, comparable within an allelic series) with PROP1 [2]; 7.46 upbm affinity estimate (log intensity, higher = more binding, comparable within an allelic series) with PROP1 [3].

GCAAATAA: the binding signal is 9 upbm affinity estimate (log intensity, higher = more binding, comparable within an allelic series) with PROP1 [1]; 8.48 upbm affinity estimate (log intensity, higher = more binding, comparable within an allelic series) in the experiment with PROP1 [2]; 7.34 upbm affinity estimate (log intensity, higher = more binding, comparable within an allelic series) with PROP1 [3].

In the case of GCTCGGAC, the binding signal with PROP1 [1] was 6.55 upbm affinity estimate (log intensity, higher = more binding, comparable within an allelic series); in the experiment with PROP1 [2], 6.66 upbm affinity estimate (log intensity, higher = more binding, comparable within an allelic series); with PROP1 [3] it was 6.68 upbm affinity estimate (log intensity, higher = more binding, comparable within an allelic series).

Turning to GGGTCGGA, the binding signal with PROP1 [1] was 6.69 upbm affinity estimate (log intensity, higher = more binding, comparable within an allelic series); with PROP1 [2], 6.78 upbm affinity estimate (log intensity, higher = more binding, comparable within an allelic series); with PROP1 [3], 6.58 upbm affinity estimate (log intensity, higher = more binding, comparable within an allelic series).

With ATTACTAA, the binding signal in the experiment with PROP1 [1] was 9.85 upbm affinity estimate (log intensity, higher = more binding, comparable within an allelic series); with PROP1 [2], 9.4 upbm affinity estimate (log intensity, higher = more binding, comparable within an allelic series); in the experiment with PROP1 [3], 7.62 upbm affinity estimate (log intensity, higher = more binding, comparable within an allelic series).

Take GCCTGCGA: the binding signal with PROP1 [1] is 6.74 upbm affinity estimate (log intensity, higher = more binding, comparable within an allelic series); with PROP1 [2] it was 6.64 upbm affinity estimate (log intensity, higher = more binding, comparable within an allelic series); in the experiment with PROP1 [3], 6.59 upbm affinity estimate (log intensity, higher = more binding, comparable within an allelic series).

With GCTCCTCC, the binding signal with PROP1 [1] is 6.62 upbm affinity estimate (log intensity, higher = more binding, comparable within an allelic series); in the experiment with PROP1 [2], 6.55 upbm affinity estimate (log intensity, higher = more binding, comparable within an allelic series); in the experiment with PROP1 [3] it was 6.45 upbm affinity estimate (log intensity, higher = more binding, comparable within an allelic series).

For the sequence ACGGTAGG, the binding signal is 6.51 upbm affinity estimate (log intensity, higher = more binding, comparable within an allelic series) with PROP1 [1]; 6.62 upbm affinity estimate (log intensity, higher = more binding, comparable within an allelic series) with PROP1 [2]; 6.62 upbm affinity estimate (log intensity, higher = more binding, comparable within an allelic series) in the experiment with PROP1 [3].

On to AAGGGAGT, for which the binding signal in the experiment with PROP1 [1] is 6.58 upbm affinity estimate (log intensity, higher = more binding, comparable within an allelic series); with PROP1 [2], 6.7 upbm affinity estimate (log intensity, higher = more binding, comparable within an allelic series); with PROP1 [3], 6.82 upbm affinity estimate (log intensity, higher = more binding, comparable within an allelic series).

As for AGGACACC, the binding signal in the experiment with PROP1 [1] is 6.84 upbm affinity estimate (log intensity, higher = more binding, comparable within an allelic series); in the experiment with PROP1 [2], 6.77 upbm affinity estimate (log intensity, higher = more binding, comparable within an allelic series); with PROP1 [3], 6.75 upbm affinity estimate (log intensity, higher = more binding, comparable within an allelic series).

Turning to AATTGGCG, the binding signal is 9.12 upbm affinity estimate (log intensity, higher = more binding, comparable within an allelic series) with PROP1 [1]; 8.88 upbm affinity estimate (log intensity, higher = more binding, comparable within an allelic series) in the experiment with PROP1 [2]; 7.29 upbm affinity estimate (log intensity, higher = more binding, comparable within an allelic series) with PROP1 [3].
